In the supplement of paper PMC3545927:
The other results are listed elsewhere or left out. How many sequences the whole screen found active is unknown.

Target: furin, P09958
Assay: furin cleavage Z-score vs untreated control; higher = more cleavage, active = 3.5 or more, inactive = 1 or less, 8 variable residues between constant flanks
Outline: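 Cleavage by purified furin was measured on 8-mer peptides fused to a cDNA oligonucleotide and held on magnetic beads by their N-terminus. Reactions (0.01 ml, 1:10 enzyme:substrate) ran 7.5, 15 or 30 min in 50 mM HEPES pH 7.5 with CaCl2 and NaCl. Released DNA was adapter-tagged by PCR and sequenced, with read counts giving abundance. Log counts versus furin-free reactions were lowess-adjusted and scaled by median absolute deviation to give the cleavage Z-score.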

furin, P09958, sequence (P09958 whole entry): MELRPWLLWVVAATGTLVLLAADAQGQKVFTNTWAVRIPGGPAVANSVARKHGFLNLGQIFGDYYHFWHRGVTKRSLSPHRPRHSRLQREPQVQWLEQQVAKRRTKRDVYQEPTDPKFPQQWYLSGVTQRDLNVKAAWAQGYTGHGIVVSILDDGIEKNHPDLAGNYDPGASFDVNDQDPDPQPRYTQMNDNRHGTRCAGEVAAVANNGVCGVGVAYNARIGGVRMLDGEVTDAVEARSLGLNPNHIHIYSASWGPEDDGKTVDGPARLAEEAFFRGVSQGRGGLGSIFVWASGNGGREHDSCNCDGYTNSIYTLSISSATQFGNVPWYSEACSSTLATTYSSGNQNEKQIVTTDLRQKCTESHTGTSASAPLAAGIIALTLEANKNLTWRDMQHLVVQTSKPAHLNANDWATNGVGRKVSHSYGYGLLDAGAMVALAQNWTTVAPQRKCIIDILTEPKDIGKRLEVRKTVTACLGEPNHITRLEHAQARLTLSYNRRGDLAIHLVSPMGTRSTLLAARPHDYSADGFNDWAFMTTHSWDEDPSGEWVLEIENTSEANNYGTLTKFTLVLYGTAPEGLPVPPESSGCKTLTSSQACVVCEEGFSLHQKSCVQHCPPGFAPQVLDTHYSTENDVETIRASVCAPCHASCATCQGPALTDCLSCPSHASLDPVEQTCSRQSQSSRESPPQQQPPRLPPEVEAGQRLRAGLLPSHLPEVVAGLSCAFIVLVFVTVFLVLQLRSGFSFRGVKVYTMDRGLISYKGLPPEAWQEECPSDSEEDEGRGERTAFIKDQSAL

| Sequence | furin cleavage Z-score (7.5 min) | furin cleavage Z-score (15 min) | furin cleavage Z-score (30 min) |
| --- | --- | --- | --- |
| CATTPCSGEWAGNASASA [HC1912] | -1.69 (inactive) | -0.859 (inactive) | 0.0519 (inactive) |
| CAMVCCSMSYAGNASASA [HC1986] | 0.714 (inactive) | 1.46 | 0.242 (inactive) |
| CAIICDECHSAGNASASA [HC817] | -0.464 (inactive) | -1.69 (inactive) | -0.782 (inactive) |
| CAKDSRCDRDAGNASASA [FS-544] | -1.48 (inactive) | -1.29 (inactive) | 0.34 (inactive) |
| CAKSRRARRDAGNASASA [FS-1597] | 7.96 (active) | 9.22 (active) | 7.04 (active) |
| CAALDTEVAAAGNASASA [HC565] | 1.05 | 0.0294 (inactive) | -0.123 (inactive) |
| CAQLAAPGAAAGNASASA [HC1070] | -0.00694 (inactive) | -2.1 (inactive) | -1.59 (inactive) |
| CARMAREVAAAGNASASA [FS-1909] | 6.15 (active) | 4.78 (active) | 6.63 (active) |
| CARPDRPVLKAGNASASA [FS-2436] | -0.645 (inactive) | -0.376 (inactive) | -0.377 (inactive) |
| CARKFRDLLKAGNASASA [FS-1724] | -0.828 (inactive) | -1.86 (inactive) | 0.751 (inactive) |
| CARMARNVLKAGNASASA [FS-2281] | 2.27 | 2.22 | 4.88 (active) |
| CAEPVTSTWVAGNASASA [HC2179] | 1.29 | -0.789 (inactive) | 0.354 (inactive) |
| CARFARYYRDAGNASASA [FS-373] | 4.68 (active) | 4.65 (active) | 5.39 (active) |
| CASSNRLARFAGNASASA [FS-1284] | 3.54 (active) | 4.58 (active) | 6.02 (active) |
| CARKKREIRSAGNASASA [FS-2962] | 14.3 (active) | 12.6 (active) | 10.5 (active) |
| CARKKKGKADAGNASASA [FS-2690] | 0.358 (inactive) | -1.8 (inactive) | -1.17 (inactive) |

| Sequence | furin cleavage Z-score (7.5 min) | furin cleavage Z-score (15 min) | furin cleavage Z-score (30 min) |
| --- | --- | --- | --- |
| CARKKRGYRDAGNASASA [FS-1856] | 10.5 (active) | 11.2 (active) | 8.83 (active) |
| CASSIASWAIAGNASASA [HC514] | 0.395 (inactive) | 0.651 (inactive) | 2.3 |
| CAMEECSQHLAGNASASA [HC14] | 1.42 | 0.653 (inactive) | 1.44 |
| CARKKREITEAGNASASA [FS-2963] | 11.3 (active) | 12.7 (active) | 9.25 (active) |
| CASMGREIRSAGNASASA [FS-1082] | 4.08 (active) | 3.82 (active) | 3.6 (active) |
| CASSNRSYRDAGNASASA [FS-1419] | 2.48 | 3.58 (active) | 4.08 (active) |
| CAVVCCSMWYAGNASASA [HC2068] | 1.14 | -0.944 (inactive) | 0.031 (inactive) |
| CACGNTLTCYAGNASASA [HC1515] | -0.25 (inactive) | -2.28 (inactive) | -1.28 (inactive) |
| CARGDSRGSLAGNASASA [HC733] | -0.929 (inactive) | -0.316 (inactive) | -0.341 (inactive) |
| CARSSRDSSAAGNASASA [FS-2092] | -0.528 (inactive) | -0.415 (inactive) | -0.31 (inactive) |
| CAMWHREKRRAGNASASA [FS-1141] | 5.25 (active) | 5.23 (active) | 5.34 (active) |
| CARSSRHPRRAGNASASA [FS-714] | 5.43 (active) | 9.72 (active) | 6.86 (active) |
| CARSSRSNGRAGNASASA [FS-3097] | -1.39 (inactive) | -0.51 (inactive) | -1.39 (inactive) |
| CALTCYIKARAGNASASA [HC1517] | -0.101 (inactive) | 0.266 (inactive) | 1.28 |
| CARSSREKRRAGNASASA [FS-377] | 6.18 (active) | 7.1 (active) | 5.14 (active) |
| CAGRCREKRRAGNASASA [FS-431] | 6.37 (active) | 7.82 (active) | 6.78 (active) |
